# Only some compounds are listed: those with a hit (about 0.5% of all), similar ones and a draw of the others.
# phage Ecoli inh: growth loss of phage-infected E. coli, primary screen, RecBCD inhibitor project, absorbance, with phage, HTS | 360,000 compounds, 0.26% hits | inhibition, % at 11.9 µM; in the data active = inhibition above about 11%
# AddAB inh: growth inhibition of E. coli expressing H. pylori AddAB, primary screen, AddAB inhibitor project, absorbance. 330,000 compounds, 0.29% hits. inhibition, % at 11.9 µM. AID 435030, 2010; in the data active = inhibition above about 12%;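 also: 0% = vehicle wells of infected cells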
# Tat export inh: E. coli Tat export inhibitors, primary screen, MC4100, TorA-mCherry reporter, fluorescence, single point; 340,000 compounds, 0.036% hits; AID 488895, 2010; inhibition, % at 10 µM;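 active = mean replicate inhibition at least 50% and at least half of replicates individually reaching 50%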;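 also: exported cargo escapes ClpAP degradation while cytoplasmic cargo is degraded and loses fluorescence; 0% = median of neutral control wells and 100% = median of NaSCN control wells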
# E coli growth-1: E. coli V3065 growth inhibition, primary screen, counter-screen for AddAB inhibitor project, absorbance, OD600. 18 h. inhibition, % at 11.9 µM. 330,000 compounds, 0.27% hits. AID 449728, 2010;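 active = inhibition above the campaign's mean inhibition across all tested compounds plus 3 SD, cut at about 9.9% in these data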;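 also: uninfected addAB+ strain grown without phage in ampicillin broth; 0% = DMSO wells and 100% = ciprofloxacin 0.95 µg/ml wells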
# E coli growth-2: E. coli growth inhibition, primary screen, OD600. Escherichia coli growth, 23 h; active compounds read low. AID 1053175, 2014. 330,000 compounds, 0.21% hits. OD600 absorbance (no concentration beside the values);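 active = OD600 absorbance below the run mean of sample wells minus 3.6 SD, in any replicate, cut at about 0.56 in these data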
# RecBCD conf: growth loss of phage-infected RecBCD+ E. coli, confirmation, RecBCD inhibitor project, absorbance, E. coli V66, T4 gene 2 phage; AID 651982, 2013; 890 compounds, 45% hits; shares compounds with phage Ecoli inh; inhibition, % at 11.9 µM; E. coli V66 + T4 2- phage, growth OD;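 active = mean inhibition over triplicates exceeding the hit threshold derived in the original primary screen, cut at about 11% in these data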
# Ecoli viability: E. coli viability inhibition, counter-screen for RecBCD inhibitor project, absorbance, high throughput; shares compounds with phage Ecoli inh; absorbance (OD) growth; inhibition, % at 11.9 µM; 890 compounds, 29% hits; AID 651983, 2013; in the data active = inhibition above about 20%;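 also: E. coli strain V66 grown with compound alone and no phage infection; 0% = bacteria with DMSO vehicle only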
# AddAB phage OD: growth loss of phage-infected AddAB-carrying E. coli, confirmation, counter-screen for RecBCD inhibitor project, absorbance, E. coli V3065, T4 phage. 890 compounds, 45% hits. E. coli expressing H. pylori AddAB + T4 phage, OD growth; gene 2 mutant T4, recBCD-deleted host. shares compounds with phage Ecoli inh. inhibition, % at 11.9 µM. AID 651984, 2013;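 active = mean inhibition above the solvent-only control wells' mean plus 3 SD, cut at about 22% in these data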;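 also: higher means less bacterial growth from phage killing when AddAB is blocked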
# The depositor's hits bear a star; / = not tested or not shown.
SMILES,phage Ecoli inh,AddAB inh,Tat export inh,E coli growth-1,E coli growth-2,RecBCD conf,Ecoli viability,AddAB phage OD
COc1cccc(-c2cnc(C(O)c3cc(Cl)cc(Cl)c3)[nH]2)c1 (configuration not stated),12*,/,/,/,/,11*,14,19
S=C(NCc1ccc(Cl)cc1Cl)Nc1ccccc1,5,7,7,2,0.61,/,/,/
COc1cccc(OCC(=O)NNC(=O)c2ccc3ccccc3c2O)c1,15*,/,-5,/,0.71,5,7,14
CCn1cc(C(=O)N[C@H](C(=O)NCCCOC)C(C)C)c(=O)c2cc3c(cc21)OCO3,0,2,-4,-3,0.66,/,/,/
NC(=O)/C(=C\c1ccc([N+](=O)[O-])o1)c1ccco1,100*,/,/,/,/,102*,103*,101*
O=c1ncccn1C1OC(CO)C(O)C1O (configuration not stated),96*,/,/,/,/,93*,101*,98*
COc1ccc(OCC(O)CNC(=O)c2cccc3c2C(=O)c2ccc(Cl)cc2S3(=O)=O)cc1 (configuration not stated),/,/,/,/,0.6,/,/,/
Cc1c(Cl)c(C(F)F)nn1CC(=O)NC1C(=O)N2C(C(=O)O)=C(CSc3nnnn3C)CSC12 (configuration not stated),6,/,-3,/,0.65,/,/,/
O=C(Nc1ccc(Cl)cc1)c1cc2c(cc1O)[nH]c1ccccc12,12*,11,0,10*,0.17*,10,14,4
CCOc1ccc(C(Nc2cccnc2)c2cc(Cl)c3cccnc3c2O)cc1 (configuration not stated),17*,10,1,20*,0.69,2,5,6
O=C1NCCCC1C(=O)N1CCCCC1 (configuration not stated),4,0,6,1,0.64,/,/,/
Oc1c(Cl)c(Cl)c2ncccc2c1Cl,4,/,0,/,0.68,/,/,/
CCCCCCCCCC[n+]1cccc2c3ccccc3ccc21,12*,/,-7,/,0.13*,2,3,6
CCOc1ccc(OCCCC(=O)ON=C(N)c2ccccc2Cl)cc1,11*,1,3,-3,0.64,0,0,4
CCCCCCn1cc(C(=O)O)c(=O)c2cc(F)c(N3CCN(C(=O)OCC)CC3)cc21,2,2,-3,4,0.68,/,/,/
COc1cccc(C2=CC(=O)CC(c3ccc(F)cc3)C2)c1 (configuration not stated),/,/,/,/,0.67,/,/,/
Cc1ccc(S(=O)(=O)Nc2cccnc2Oc2ccc(Cl)cc2)cc1,-1,3,2,2,0.68,/,/,/
S=C(NN=C(c1ccccc1)c1ccccn1)N(Cc1ccccn1)Cc1ccccn1,15*,/,-8,/,/,6,8,9
Nn1c(SCc2cccc(Br)c2)nnc1-c1ccncc1,100*,-3,9,-5,0.65,2,2,0
O=C(Oc1c(Br)cc([N+](=O)[O-])cc1Br)c1cccnc1,13*,10,22,6,0.48*,14*,17,18
Cc1cc(C(O)c2ncc(-c3ccc(Oc4ccccc4)cc3)[nH]2)ccc1F (configuration not stated),11*,/,/,/,/,1,4,4
Nc1nc2ccc(Cl)cc2o1,13*,/,-16,/,0.63,14*,16,37*
O=C(N/N=C\C=C\c1ccc([N+](=O)[O-])o1)c1cccs1,98*,/,23,/,/,105*,107*,104*
Cc1ccc2ccc(C(Nc3ccccn3)c3ccccc3)c(O)c2n1 (configuration not stated),8,3,-3,-3,0.8,/,/,/
CCCCC(=O)NC(c1cccc([N+](=O)[O-])c1)c1ccc2cccnc2c1O (configuration not stated),19*,/,2,/,0.59,16*,18,25*
SMILES,phage Ecoli inh,AddAB inh,Tat export inh,E coli growth-1,E coli growth-2,RecBCD conf,Ecoli viability,AddAB phage OD
Cc1ccc(-c2cnc(C(O)c3cc(F)cc(Cl)c3)[nH]2)cc1 (configuration not stated),12*,/,/,/,/,7,10,6
O=C(O)CC(Cc1ccc(Cl)cc1)C(=O)Nc1ccc([N+](=O)[O-])cc1 (configuration not stated),4,2,5,0,0.69,/,/,/
CCN1C(=O)C2C(c3ccc(C)cc3)N3C(=O)N(c4cccc(F)c4)C(=O)[C@@]3(CC)C2C1=O (some centres not stated),/,/,/,/,0.68,/,/,/
O=C(NNS(=O)(=O)c1ccc(F)cc1)c1cc(Cl)ccc1O,15*,/,8,/,0.63,-3,-1,3
CCCCC(=O)NNC(=S)NC(=O)c1ccc(C)cc1,1,-6,-8,-4,0.61,/,/,/
CCn1cc(C(=O)N2CCN(c3ccc([N+](=O)[O-])cc3)CC2)c(=O)c2ccc(C)nc21,3,1,-7,2,0.72,/,/,/
Oc1ccc(C=NNC(=S)Nc2ccccc2)nc1,22*,/,/,/,/,22*,27*,32*
Cc1nnc(SCC2=C(C(=O)O)N3C(=O)[C@@H](NC(=O)Cn4cnnn4)[C@H]3SC2)s1,94*,-1,-6,1,0.045*,102*,104*,3
CC(SCc1ccccc1)C(=O)NN=Cc1ccc2c(c1)OCO2 (configuration not stated),/,/,/,/,0.75,/,/,/
CN(C)c1ccc(NC(=O)Cn2cc3c(n2)CCCC3)cc1,13*,0,8,-3,0.77,0,-1,4
CC(=O)c1cn(CC(=O)Nc2ccc(C)c(C)c2)c2ccccc12,3,2,-8,4,0.71,/,/,/
CN1CCN(C(c2ccc(F)cc2)c2ccc3cccnc3c2O)CC1 (configuration not stated),/,/,1,/,0.69,/,/,/
COc1cc(CN2CCCCCC2)cc(OC)c1OC,2,3,2,0,0.67,/,/,/
CC(=O)NC(c1ccco1)c1cc(Cl)c2cccnc2c1O (configuration not stated),6,/,/,/,/,/,/,/
COc1ccc(/C=C/C(=O)NCC(=O)NN=Cc2cc(Br)ccc2OCc2ccccc2)cc1,/,/,/,/,0.78,/,/,/
CC=CC(=O)N1CC2(CC(c3cccc(NC(=O)CC(c4ccccc4)c4ccccc4)c3)=NO2)CC1C(N)=O (configuration not stated),/,/,/,/,0.72,/,/,/
